Assay results as given in ChEMBL document CHEMBL3988442, “University of Dundee, Small-Polar-MMV Screening Library” (2021).
Out of some 48,000 compounds screened, about 13,000 (27%) showed an effect of 50% or more. The list shows a part of the results.

Test system: Wolbachia pipientis
Test: Anti-Wolbachia Cell-Based Screen
Format: functional
Parameters: scale not given: in the data most compounds retested in dose-response had high values
Settings: 5 µM

| Compound | Percent Effect [%] |
| --- | --- |
| Cn1cc(CNc2ccc(CCN3CCC(C(N)=O)CC3)cc2)cn1 | -15.36 |
| CN1C[C@@H](NC(=O)c2ccccc2)C[C@H]1c1nc(-c2cnccn2)no1 | -2.532 |
| C1CC(c2noc(C3CC3)n2)CN(CCOCC2CC2)C1 (stereo unspecified) | 14.88 |
| Cn1cc(-c2nc(CN3CCOC(Cn4cncn4)C3)cs2)cn1 (stereo unspecified) | 113.5 |
| CN(C)C(=O)NC1COC2(CCN(Cc3ccc(N(C)C)cc3)CC2)C1 (stereo unspecified) | 6.702 |
| Cc1ncsc1C(=O)NCc1cccs1 | -3.425 |
| Cc1nn(CC(C)C)c(N(C)C)c1CNCCC(=O)NC(C)C | -6.967 |
| CC(Nc1ncnc2sccc12)c1cnn(C)c1 (stereo unspecified) | -17.23 |
| CCc1cc(N2C[C@H](C3CC3)[C@@H](N)C2)nc(N2CCOCC2)n1 | -5.197 |
| COCC1CN(C(=O)c2cccn2C)Cc2cnn(C)c21 (stereo unspecified) | 3.786 |
| CC(C)NC(=O)COc1ccc(-c2nc(C(C)C)no2)cc1 | 114.1 |
| Cn1ccnc1CN(Cc1ccccn1)Cc1ccccc1Cl.O=C(O)CC(O)(CC(=O)O)C(=O)O | 93.9 |
| Cc1nc(C)n(C2CCCN(C(=O)COc3ccccc3)C2)n1 (stereo unspecified) | 133.2 |
| Cn1cccc1CN1CCC2(CCCN(C(=O)c3cnccn3)C2)C1.O=C(O)C(F)(F)F (stereo unspecified) | -0.2095 |
| CC(C)c1cc(C(=O)N2CCNCC2C(=O)NCc2ccncc2)on1 (stereo unspecified) | -12.97 |
| Cc1cccc(CN2CCC3(CC2)CC(c2cccnc2)C(=O)N3C)n1.O=C(O)C(F)(F)F.O=C(O)C(F)(F)F (stereo unspecified) | 108 |
| CCOCC1CN(Cc2csc(C)n2)Cc2nccn2C1.O=C(O)C(F)(F)F (stereo unspecified) | -4.835 |
| COc1ccc(C(C)NC(=O)Nc2nccs2)cc1OC (stereo unspecified) | -9.507 |
| CN(C)C(=O)C1SCCc2ccccc21 (stereo unspecified) | -15.52 |
| Cn1ccnc1C(=O)N1C[C@@H]2CCN(c3cnccn3)C[C@@H]2C1.O=C(O)C(F)(F)F | -15.62 |
| Cn1cccc1C(=O)NCc1cn2c(n1)CN(C(=O)c1ccsc1)CC2 | 7.383 |

| Compound | Percent Effect [%] |
| --- | --- |
| CN(C)c1ccc(CNC2=NCCCN2)cc1.I | 13.13 |
| O=C(O)C(F)(F)F.O=C(O)C(F)(F)F.O=C(c1ccc(F)cc1)N1CCN2C[C@H](Oc3cccnc3)C[C@H]2C1 | -2.866 |
| CN(C(=O)C1CSCN1S(=O)(=O)c1ccc(F)cc1)C1CC1 (stereo unspecified) | 5.468 |
| COc1ccc2c(c1)nc1n2[C@@H](CNCc2nccs2)COC1 | 4.423 |
| CN(C)c1cncc(C2CCN(CC(N)=O)CC2)n1 | 103 |
| COc1ncccc1CNC(=O)c1csc(Br)c1 | -3.895 |
| O=C(CC1CCCC1)N1CCCC1c1ccc(CN2CCOCC2)cn1 (stereo unspecified) | 123.2 |
| Cc1ccc(N2CCN(C(=O)[C@@H]3CCC(=O)N3)CC2=O)cc1 | 107.8 |
| CC(=O)Nc1nc(C2CCN(C(=O)c3cncs3)CC2)cs1 | 107.2 |
| CN1C(=O)C(c2cccnc2)CC12CCN(C(=O)c1cccn1C)CC2 (stereo unspecified) | -11.09 |
| O=C(N1CCN(CCO)CC1)C1(O)Cc2ccccc2C1 | -5.424 |
| O=C(N[C@@H]1CCNC[C@H]1O)c1ccc(O)c(Cl)c1 | 22.9 |
| Cl.O=C1NCCCCC1NCc1csc(-c2ccccn2)n1 (stereo unspecified) | -2.48 |
| CC(C)CNC[C@H]1COCc2nc3cccnc3n21 | -3.474 |
| O=C(c1ccc(F)cc1Cl)N1CCn2c(nnc2C(F)(F)F)C1 | -1.794 |
| CCC(C)NC(=O)c1ccc(NC(=O)CCCn2cncn2)c(C)c1 (stereo unspecified) | -0.8579 |
| CCN(CC)Cc1nc2c(o1)CN(S(=O)(=O)c1cccs1)C2.O=C(O)C(F)(F)F | 103.4 |
| CC(C)C(C(=O)N1CCC(N(C)c2cccnn2)CC1)n1cncn1 (stereo unspecified) | 6.546 |
| Fc1ccccc1CN1C[C@@H](OCc2ccncc2)[C@H]2OCCC[C@H]21.O=C(O)C(F)(F)F.O=C(O)C(F)(F)F | 11.15 |
| CCc1n[nH]c(C2CN(C(=O)c3ccsc3)CCO2)n1 (stereo unspecified) | -7.314 |
| CNC(=O)C1(c2cnccn2)CCCN1C(=O)c1ccccc1 (stereo unspecified) | 95.42 |

| Compound | Percent Effect [%] |
| --- | --- |
| Fc1ccccc1-c1noc2c1CN(CC1CC1)CC2 | -13.76 |
| NCCc1nc(N[C@@H](CO)c2ccccc2)c2ccccc2n1 | 20.3 |
| Cc1cc(C)n(CCCn2cncc2-c2ccc3c(c2)CC(C)N3C)n1.Cl (stereo unspecified) | 95.59 |
| CCOc1ccnc(NCCc2nc(C)cc(=O)[nH]2)n1 | 25.33 |
| Cc1nc(-c2cc(C(=O)NC(C)(C(=O)O)C(C)C)co2)cs1 (stereo unspecified) | 1.094 |
| CN(C(=O)CN(Cc1cccc(O)c1)C1CCC(O)CC1)C1CC1 (stereo unspecified) | 2.382 |
| CC1CCCCN1C(=O)c1ccc2c(c1)OCCCO2 (stereo unspecified) | -1.264 |
| Cc1nc(-c2cc(C(=O)N3CCCN(C)CC3)c3ccccn23)cn1C.O=C(O)C(F)(F)F | -23.06 |
| Cc1cc(NCc2cc3n(n2)CCCN(C(=O)C2CCC2)C3)nc(N)n1 | 111.3 |
| NC(=O)Cc1csc(NC(=O)C2CSCCC(=O)N2)n1 (stereo unspecified) | 2.989 |
| O=C(c1ccc[nH]1)N1CCc2ncc(Cn3cccn3)n2CC1 | 112.6 |
| Cc1ccc(N2C[C@H]3OCC[C@H]3[C@H](C(=O)NC3CCCC3)C2)nn1 | 11.3 |
| COCC1CN(S(=O)(=O)c2ccccc2)Cc2ncnn2C1 (stereo unspecified) | 2.623 |
| Cc1cc2nc(C3CCCCC3)c(-c3ccnc(NCCO)n3)cn2n1 | 91.18 |
| Cc1ncsc1C(=O)NC1CCN(CC(=O)N(C)c2ccccc2)CC1 | -1.351 |
| O=C1CCCN1Cc1ncn2c1CN(C(=O)Cc1cccs1)CCC2 | 106.6 |
| CC(C)n1cc(CN2CCCN(C(=O)CC3CCCCC3)CC2)cn1 | 102.4 |
| CC(=O)N1CC2(CCN(C(=O)N(C)C)CC2)c2cc(C)ccc21 | 1.573 |
| Cc1cccc(C(C(=O)N(C)Cc2ccon2)N(C)C)c1 (stereo unspecified) | 3.369 |
